# Rows were chosen to be rich in hits. Some 5.7% of all compounds tested hit in one or more screens of this group.
# RORgamma inh: ROR gamma (mouse) transcription inhibition; P51450; Drosophila S2 Gal4-RORgamma UAS-luciferase reporter, 20 h; Potency, µM (titrated, usually from 53.6 µM), without a hit: at the highest dose activity change, negative = inhibition, actives largely listed as inhibitors; hit rate 5.4% among 310,000; AID 2551; further: nearly all actives have a fitted effect of over 60% in size
#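 Schneider cells (Drosophila), stable Gal4 DBD–ROR gamma + UAS-luc; 1 hr cmpd preincubation; Cu2+ induction 700 uM final; 20 hr ambient; luminescence.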
# NPSR antag: blocks cAMP signaling of the human neuropeptide S receptor. Q6W5P4. CHO-NPSR cells, cAMP TR-FRET, antagonist mode. Potency, µM (titrated, usually from 38.3 µM), for inactives: at the top dose activity change, negative = inhibition, actives largely listed as inhibitors. hit rate 1% among 220,000. AID 1461; further: nearly all actives have a fitted effect of over 50% in size
# Target sequence (Q6W5P4 whole entry, looked up): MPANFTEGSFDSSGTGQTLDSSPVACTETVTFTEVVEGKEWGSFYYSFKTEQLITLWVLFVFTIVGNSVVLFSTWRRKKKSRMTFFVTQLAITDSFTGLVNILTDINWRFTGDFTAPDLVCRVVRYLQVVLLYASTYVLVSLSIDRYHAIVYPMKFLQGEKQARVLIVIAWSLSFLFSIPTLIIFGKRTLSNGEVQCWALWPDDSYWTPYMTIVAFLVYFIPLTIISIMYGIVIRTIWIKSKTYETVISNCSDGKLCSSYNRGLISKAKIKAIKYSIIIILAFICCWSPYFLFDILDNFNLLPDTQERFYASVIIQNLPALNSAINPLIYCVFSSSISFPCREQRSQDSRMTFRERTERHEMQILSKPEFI
# B2AR arrestin: beta2AR (human) beta-arrestin recruitment activity. beta-arrestin recruitment to beta2AR, cell-based reporter. Potency, µM (series often up to 46.1 µM), for inactives: at the highest dose activation, most hits filed as activators. hit rate 0.02% among 330,000;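 further: 0% = DMSO controls and full agonism = EC100 isoproterenol or metaproterenol; nearly all actives have a fitted effect of over 65% in size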
# VP16 counter: counter-screen for ROR gamma inhibitors: Gal4-VP16 reporter. Drosophila S2 Gal4-VP16 UAS-luciferase, luminescence, 20 h. hit rate 3.5% among 310,000. AID 2546. Potency, µM (highest dose often 53.6 µM), for the others: top-dose activity, negative = inhibition, actives largely listed as inhibitors;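 further: Gal4-VP16 expression switched on by copper sulfate through the metallothionein promoter; nearly all actives have a fitted effect of over 50% in size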
# Numbers without * were called inactive; u = inconclusive; x = no result shown; [ ] = dose if it differs, or a comment. The call rests on the fitted dose curve; in most records, active means well fitted curve in the direction sought with a large enough effect; inconclusive means small, poorly fitted or top-dose-only effect, or another doubt; inactive means no such curve, though single readings can be large; an effect the other way counts as inactive or inconclusive. Unless noted, on the % scale 0 is the no-effect control and ±100 the full control effect; potency means the concentration at half of the fitted maximal effect.
SMILES,RORgamma inh,NPSR antag,B2AR arrestin,VP16 counter
CCCCCCCOC(=O)C[N+](C)(C)CCOC1CC2CCC1(C)C2(C)C (stereo not given),u,u,0%,13µM*
Cc1nc(C)c(C(=O)NNS(=O)(=O)c2ccc3ccccc3c2)s1,u,16%,-1%,1µM*
CCc1c(C)sc(NC(=S)Nc2cccnc2)c1C(=O)OC,3.5µM*,0%,0%,6.3µM*
Cc1ccccc1C(=O)Nc1ccc2c(c1)OCCO2,8.9µM*,x,0%,u
Cc1c(NC(=O)N(C)c2ccccc2)c(=O)n(-c2ccccc2)n1C,-11%,x,0%,-1%
COc1cccc(Cn2c(=O)c(CCc3ccccc3)nc3cnc(OC)nc32)c1,23%,x,x,-4%
O=C(/C=C/c1c[nH]c2ccccc12)c1cccc2ccccc12,5µM*,-14%[46.1 µM],0%,u
COc1ccccc1OCC(=O)NNc1c2ccccc2nc2ccccc12,1.6µM*,-31%,0%,0.79µM*
COC(=O)c1ccc(C(=O)NC(=S)Nc2nc3c(s2)CCCC3)cc1,2.2µM*,-10%[46.1 µM],0%,7.1µM*
CC(C)[C@@H](CC(=O)N[C@@H]1CCNC[C@H]1C(=O)N[C@H](CC(=O)N[C@@H](CCC(=O)O)CC(=O)O)Cc1ccccc1)NC(=O)C[C@H](Cc1c[nH]c2ccccc12)NC(=O)[C@@H]1CNCC[C@H]1N,7%,x,x,-10%
Cc1c(NC(=O)COc2cccc(Br)c2)c(=O)n(-c2ccccc2)n1C,7%,x,0%,-11%
CCNc1ncc2nc(-c3cccc(C#N)c3)c(=O)n(CCC#N)c2n1,2%,x,x,-9%
COc1ccc2cc1Oc1cc3c(cc1OC)CC[N+](C)(C)C3Cc1ccc(cc1)Oc1c(OC)c(OC)cc3c1C(C2)[N+](C)(C)CC3 (stereo not given),4%,x,x,-5%
COc1ccc(Cn2c(=S)[nH]c3ccsc3c2=O)cc1,1.4µM*,-7%,0%,2.2µM*
COc1ccc(-c2nc3cc(NC(=S)NC(=O)Cc4ccccc4)ccc3o2)cc1,4.5µM*,-38%,-1%,2.5µM*
Cc1ccc(CN2C(=O)C(C)Nc3ncnc(N4CCOCC4)c32)cc1 (stereo not given),x,x,0%,x
COc1ccc(C(=O)OCCc2ccc(O)cc2)cc1,7.1µM*,1%,-1%,13µM*
COc1ccc(OCC(=O)NC(=S)Nc2ccc3c4c(cccc24)CC3)cc1,u,-57%,-1%,u
CCn1c(C)nc2cc(C(=O)N/N=C/c3ccccc3C)ccc21,u,-6%,0%,u
Cc1ccccc1C(=O)c1c[nH]c(C(=O)NCC2CCCO2)c1 (stereo not given),37%,6%[46.1 µM],0%,12%
COc1ccc(C(=O)Nc2nnc(SCC(=O)NCc3ccco3)s2)c(OC)c1,11µM*,x,-1%,10µM*
Cc1cc(CN(C)C(=O)c2cc(COc3ccc4ncccc4c3)on2)on1,7.9µM*,-2%,-1%,3.2µM*
CC(C)NC(=O)c1cc(-c2cccs2)nc2ccccc12,10%,x,0%,-13%
CCC1(C)Cc2ccccc2-c2nc(NN)[nH]c(=O)c21 (stereo not given),16µM*,x,0%,u
O=C1N/C(=N\N=C\c2cccnc2)SC1Cc1ccc(SC(F)F)cc1 (stereo not given),0.5µM*,u,0%,0.71µM*
SMILES,RORgamma inh,NPSR antag,B2AR arrestin,VP16 counter
O=C(Nc1nc2ccccc2s1)c1ccc(N2CCCCC2)c([N+](=O)[O-])c1,10µM*,-17%,-1%,u
C=C(C)CNC(=S)N/N=C/c1c(F)cccc1F,1.8µM*,-40%,u,6.3µM*
Cc1cccc(C(=O)O/N=C(\N)c2ccccn2)c1,13µM*,x,0%,10µM*
Fc1ccc(-c2nc3n(c2-c2ccncc2)CCS3)cc1,-2%,x,x,-4%
COc1ccc(C(=O)Nc2ccc(N3CCCC3)cc2)cc1OC,u,x,0%,14%
Cc1[nH]n(-c2ccccc2)c(=O)c1/C=N/NC(=O)c1ccc(O)cc1O,1.8µM*,x,-1%,7.1µM*
O=C(CSc1ccccn1)Nc1nonc1[N+](=O)[O-],5.6µM*,x,0%,5µM*
O=C(N/N=C/c1c(O)n(-c2ccccc2Cl)c(=O)c2ccccc12)c1cccnc1,13µM*,-10%,0%,-7%
O=C(COc1cc2oc(=O)c3c(c2cc1Cl)CCC3)NCCCn1ccnc1,-13%,x,0%,-5%
COc1ccccc1-c1cn[nH]c1-c1ccc(OCc2ccccc2F)cc1O,8.9µM*,u,0%,u
CCC(=O)NC(c1cccs1)c1cc([N+](=O)[O-])c2cccnc2c1OC (stereo not given),x,x,0%,x
CN(C)/C=N/c1cnc(C(=O)c2ccc(Cl)cc2)n1C,u,u,0%,-22%
CN1CCC2(CC1)CCN(C(=O)c1cccc(F)c1)CC2,0%,x,x,6%
CC(C)N(C)NC(=S)Nc1ccccc1,-42%[10 µM],22%,3%,u
Cc1ccccc1NC(=S)N/N=C/C(C)c1ccccc1 (stereo not given),1.8µM*,-43%,0%,8.9µM*
Cc1ccc(OCC(=O)N(Cc2ccco2)c2c(N)n(Cc3ccccc3)c(=O)[nH]c2=O)cc1C,x,x,0%,x
COc1ccc(/C=N/Nc2nc(C)cc(-c3ccccc3)n2)cc1OC,11µM*,x,0%,u
Cc1cc(Cl)ccc1OCCNC(=S)NC(=O)c1cccnc1,u,x,0%,-26%
COC(=O)Cc1ccc(NC(=S)NCc2ccc(F)cc2)cc1,u,11%[46.1 µM],0%,u
C/C(N[C@@H]1CSCC1O)=C1/C(=O)CC2[C@@H]1C2(C)C (stereo not given in full),u,x,x,4%
Cc1ccc(S(=O)(=O)N(C)C)cc1NC(=S)Nc1ccc2[nH]c(=O)[nH]c2c1,10%,12%,0%,-2%
CC(C)On1c(SCC(=O)N(C)C)nc2ccccc2c1=O,17%,12%,0%,3%
Cc1nc(C)c(C(=O)OCC(=O)NCc2ccccc2Cl)s1,x,x,-2%,x
O=C(Cc1cccs1)N/N=C/C=C/c1ccccc1,13%,-6%[46.1 µM],0%,2%
O=Cc1ccc(B(O)O)cc1,-14%,x,x,4%
SMILES,RORgamma inh,NPSR antag,B2AR arrestin,VP16 counter
CN(C)c1nc2c(Br)c(Br)c(Br)c(Br)c2[nH]1,x,17%[46.1 µM],x,x
COC(=O)/C(=C(O)\C=C\c1ccccc1[N+](=O)[O-])c1nc2ccccc2[nH]1,7.9µM*,x,0%,u
COC(=O)c1ccc(/C=N/NC(=S)NC(C)C)cc1,2µM*,15%,0%,7.1µM*
O=C1c2ccccc2C(Cc2ccnc(F)c2)(Cc2ccnc(F)c2)c2ccccc21,35%,x,x,1%
COc1ccc(NC(=O)C2CCN(S(=O)(=O)c3ccc(N4CCCC4=O)cc3)CC2)cc1OC,-21%,x,0%,-12%
COc1ccc(OC)c(S(=O)(=O)N/N=C\c2ccc3c(c2)OCO3)c1,31%,x,0%,1%
